High-throughput results deposited in PubChem by National Center for Advancing Translational Sciences (NCATS).
uPA generation – cell surface uPA generation inhibition | Potency, µM (highest dose often 38.3 µM), actives largely listed as inhibitors | actives 0.31% (n = 330,000) | cell surface uPA generation assay, qHTS | AID 540303; active means well fitted inhibition curve with a large enough effect; inconclusive means small, poorly fitted or top-dose-only effect; inactive means no such curve, though single readings can be large or run the other way; tested in mouse RAW 264.7 cells; further: nearly all actives have a fitted effect of over 55% in size
FLuc counter – firefly luciferase modulation, counter-screen for miR-21 project. P08659. purified FLuc, Km substrates, luminescence inhibition. Potency, µM (doses to about 57.5 µM), usual class: inhibitors. actives 6.9% (n = 360,000); further: nearly all actives have a fitted effect of over 55% in size
Target sequence (P08659 whole entry, looked up): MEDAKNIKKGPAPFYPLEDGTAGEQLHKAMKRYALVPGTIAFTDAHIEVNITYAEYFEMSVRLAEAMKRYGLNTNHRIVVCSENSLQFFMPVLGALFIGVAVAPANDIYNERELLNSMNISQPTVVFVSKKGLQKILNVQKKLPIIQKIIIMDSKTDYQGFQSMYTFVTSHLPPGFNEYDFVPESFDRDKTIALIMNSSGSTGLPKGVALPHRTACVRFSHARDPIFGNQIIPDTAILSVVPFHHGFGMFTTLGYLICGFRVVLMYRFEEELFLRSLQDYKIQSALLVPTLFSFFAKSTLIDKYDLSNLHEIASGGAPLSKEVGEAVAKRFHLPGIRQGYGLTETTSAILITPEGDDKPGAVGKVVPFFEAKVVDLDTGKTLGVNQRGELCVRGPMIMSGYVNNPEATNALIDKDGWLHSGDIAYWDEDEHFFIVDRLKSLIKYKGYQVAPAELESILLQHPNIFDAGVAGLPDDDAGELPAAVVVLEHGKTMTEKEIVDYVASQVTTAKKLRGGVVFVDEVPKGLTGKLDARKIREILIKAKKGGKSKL
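Biochemical qHTS of compounds, final roughly 60 µM downward over six points, against 10 nM purified firefly luciferase using Km concentrations of substrates (10 uM D-luciferin, 10 uM ATP) in Tris acetate pH 7.5 buffer; luminescence output.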
ELG1 genotoxic – induces genotoxicity in HEK293T cells with luciferase-tagged ELG1; AID 504466; Potency, µM (top dose mostly 46 µM), hits mostly activators; actives 1.3% (n = 330,000); HEK293T ELG1-luciferase reporter, luminescence, 16 h; further: nearly all actives have a fitted effect of over 60% in size
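Genotoxic stress is detected as increased luminescence from luciferase-tagged ELG1 in HEK293T cells, measured with ONE-Glo after a 16 hr treatment at 37 °C.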
SMN2 splice up – enhancers of SMN2 splice variant expression. actives 2.8% (n = 210,000). Potency, µM (highest dose often 46.1 µM), hits mostly activators. HEK293 SMN2-luciferase splicing reporter, luminescence, 30-36 h; further: nearly all actives have a fitted effect of over 55% in size
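HEK293 cells carry an SMN2 […]–luciferase reporter in which exon 7 inclusion puts luciferase in frame. Cells were plated 10-12 h before compound addition, then incubated 30-36 h at 37C. ONE-Glo luminescence was read; sodium butyrate at 4.5 mM final served as control.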
NPC1 promoter act – activates the NPC1 promoter | Huh7 NPC1 promoter luciferase reporter, 24 h | Potency, µM (titrated, usually from 9.22 µM), actives largely listed as activators | actives 2.4% (n = 320,000) | AID 485313; further: nearly all actives have a fitted effect of over 60% in size
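In 1536-well qHTS, Huh7 cells harboring an NPC1 promoter–luciferase construct received compound for 24 h; activation was quantified by luminescence following luciferase reagent addition.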
Rab9 promoter act – Rab9 promoter activation; Huh7 Rab9 promoter-luciferase reporter, luminescence, 24 h; actives 2.8% (n = 320,000); Potency, µM (highest dose often 9.22 µM), usual class: activators; further: nearly all actives have a fitted effect of over 60% in size
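Rab9 promoter-driven luciferase in stably transfected Huh7 cells; 1500 cells/well rested 2 h, exposed to compound in DMSO for 24 h at 37 °C, 5% CO2. Luminescence read 10 min after adding luciferase reagent at ambient temperature.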
Hits are given with their value; – = inactive; ? = inconclusive; · = not tested or not shown; [ ] = remark or other dose. A selection: hits, their analogues and other compounds. The true share with any hit is near 7.3%. Unless noted, the call rests on the fitted dose curve; in most records, active means well fitted curve in the direction sought with a large enough effect; inconclusive means small, poorly fitted or top-dose-only effect, or another doubt; inactive means no such curve, though single readings can be large; an effect the other way counts as inactive or inconclusive.

SMILES	uPA generation	FLuc counter	ELG1 genotoxic	SMN2 splice up	NPC1 promoter act	Rab9 promoter act
COC(=O)c1ccc([C@H]2CC(=O)O2)cc1	4.5µM	–	–	·	–	–
CCOc1ccc(NC(=S)NC(=O)c2c(Cl)cnn2CC)c([N+](=O)[O-])c1	–	–	–	–	–	–
COc1ccc(C(=O)Nc2ccc(N3CCN(C)CC3)cc2)cc1OC	–	17µM	?	·	?	?
O=[N+]([O-])c1ccc2nc(-c3ccncc3)[nH]c2c1	–	17µM	?	·	?	–
O=C(Nc1ccc(Cl)cc1)C1=Cc2ccccc2OC1	–	1.9µM	1.5µM	22µM	3.2µM	0.56µM
CC(C)=CCNc1ncnc2c1c(C#N)cn2[C@H]1O[C@@H](CO)[C@@H](O)[C@@H]1O	·	·	·	–[9.22 µM]	·	·
CCNC(=S)NNC(=O)c1cc(C)nc2ccccc12	–	–	–	–	–	–
O=C(N/N=C/c1ccccn1)c1sc2ccccc2c1Cl	?	9.53µM	?	·	–	–
Cc1nnc(NC(=O)c2ccccc2NC(=O)c2ccccc2)s1	–	8.5µM	–	·	–	–
CCCOCC(C)OCC(C)O (configuration not stated)	·	·	·	–	·	·
O=C(O)c1ccc2c(c1)OCCCO2	–	–	–	·	–	–
O=C(Nc1cc(-c2ccccc2)[nH]n1)c1ccc(Cl)cc1	?	10.7µM	?	·	2µM	3.16µM
COc1cc(/C=C2/C(=O)N(c3ccc(Br)cc3)N=C2C)cc([N+](=O)[O-])c1O	·	?	–	·	–	–
CCC1Oc2ccccc2N(CC(=O)NCc2cc(OC)ccc2OC)C1=O (configuration not stated)	·	–	·	·	·	·
COc1ccccc1C(=O)Nc1c(C(=O)N2CCN(c3ccccc3F)CC2)oc2ccccc12	·	–	·	·	·	·
Cc1ccc(CC(=O)N2CCN(C(=O)C3CCCO3)CC2)cc1 (configuration not stated)	–	–	–	·	–	–
Cc1ccc(/C=N/c2sc(Cc3ccccc3)c(C)c2C(N)=O)o1	–	–	–	–	–	–
CN(C)C1=NC[C@H](Cc2ccccc2)N1CCCC1CCCC1	4µM	–	–	·	–	–
CCOc1cccc(Nc2nn(-c3ccc(OC(F)(F)F)cc3)nc2C(C)=O)c1	·	–	·	–	·	·
CCOc1ccc2nc(N3CCCC(C(=O)Nc4ccc(Br)c(C)c4)C3)sc2c1 (configuration not stated)	·	6µM	·	–	·	·
COc1ccc(/C(O)=C/c2nc3ccccc3n(-c3ccccc3)c2=O)cc1	–	7.57µM	–	–	–	–
COc1cccc(-c2nc(-c3ccc(-c4ccccc4)nc3OC)no2)c1	·	2.4µM	·	–	·	·
O=C1Nc2ccccc2/C1=C/c1cnc(-c2ccccc2)[nH]1	–	?	?	·	2.8µM	4µM
CCCOc1cccc(C(=O)N/N=C/c2ccoc2)c1	–	13µM	?	·	–	–
CCC(O)CNC(=O)NC(=C(Cl)Cl)c1ccc(C)c(F)c1 (configuration not stated)	10µM	–	–	–	–	–
SMILES	uPA generation	FLuc counter	ELG1 genotoxic	SMN2 splice up	NPC1 promoter act	Rab9 promoter act
COc1ccc2nc(SCC(=O)NC3CCCCC3C)[nH]c2c1 (configuration not stated)	8.9µM	–	–	·	–	–
COc1ccc(C(=O)Nn2c(SCC(=O)N3CCC(C)CC3)nc3ccccc3c2=O)cc1	·	0.67µM	?	–	0.4µM	·
O=C(NNc1ccccc1)c1ccccc1	–	·	·	·	·	·
CCN(C(=O)COC(=O)c1cn(-c2ccccc2)nc1-c1ccccc1)C1CCS(=O)(=O)C1 (configuration not stated)	–	24µM	–	–	–	–
CCCCOc1ccc(C(=O)N/C(=C/C=C/c2ccccc2)C(=O)NC)cc1	?	17µM	–	–	–	–
CC(C)CCNC(=O)c1ccc2c(c1)nc1n2CCCCC1	·	6.01µM	·	·	·	·
CC[C@H](C)C(=O)O[C@H]1C[C@H](O)C=C2C=C[C@H](C)[C@H](CC[C@@H](O)C[C@@H](O)CC(=O)O)[C@H]21	·	·	·	–	·	·
O=C(O)c1cc(N/N=C/c2cccc3ccccc23)ccc1Cl	–	7.57µM	?	·	0.794µM	1.41µM
COc1cccc(/C=N/Nc2ccccc2C(=O)O)c1O	–	1.3µM	4.1µM	·	0.56µM	0.4µM
C=CCn1c(O)c(N=NC(=O)c2ccc3c(c2)OCO3)c2ccccc21	–	3µM	–	–	?	?
CCC(CC)c1nnc(NC(=O)C2COc3ccccc3O2)s1 (configuration not stated)	·	7.57µM	?	?	1.58µM	1.26µM
Cc1nc2cc3ccccc3cc2s1	–	·	·	·	·	·
CCCCCC(=O)/C=C/C=C\C/C=C\C/C=C\CCCC(=O)O	·	·	·	–	·	·
COc1cc(/C=N/NC(=O)c2cccs2)ccc1OCc1ccccc1	–	?	–	–	–	–
Nc1nnc(SCc2ccc(F)cc2Cl)s1	–	–	–	–	–	–
O=C1/C(=C\c2ccc([N+](=O)[O-])cc2)CCc2ccccc21	–	0.0953µM	7.31µM	?	–	–
